In one test the test system is RXRa homodimer (NR concentration 180 nM). In words: PBM binding z-score (relative to random genomic background probes); higher = stronger binding; sequences stand for … in GC…GCGATTGACAGCGTAGAATGAAGG
In outline:
(§1)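 On custom Agilent 4×180K arrays, double-stranded probes with 34-nt variable regions carried direct-repeat seeds, single-nucleotide variants, half-site ablations or random human genomic background. Ligand-free nuclear receptor dimers were applied for 1 h, and binding was read with antibodies against each partner (one per run). Binding z-scores come from regression-normalized fluorescence, with the random background probes as reference.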
As to ATCGAAAGGTCGACGAGGAGAGTATACACCGTTT, the PBM binding z-score worked out at 3.91.

On to CGAACTAGGTCATCGAGGACAGTGAATACATTGA, for which the PBM binding z-score came to 3.01.

For CGAACTAAGTCATCCAGGACAGTGAATACATTGA, the PBM binding z-score is 0.264.

Sequence TCTGCTAGGTCAGGTGGTCAGCTAACGAGCTGCC had a PBM binding z-score of 1.66.

In the case of CGAACTAGGTCAACGACAGTGAATCTCCGCACGC, the PBM binding z-score worked out at 2.45.

For the sequence CCTCGGAGGACAACCGGAGGTCAGAGCTGCCAGA, the PBM binding z-score was 1.86.

In the case of TAGCCTAGGTCATTCAGGGGTCAGTATAGAAAGC, the PBM binding z-score was found to be 5.8.

Take CGTCCAAGGTCACCAGGTCAGTGAAAGCGACGTG: the PBM binding z-score was 7.13.

In turn, TATCCTAGGTCAGATCGGGCCAGTATACGCTATA yielded a PBM binding z-score of 2.21.

CGAACTAAGTCACCAGGACAGTGAAGAGGTTGGA gave a PBM binding z-score of 0.285.

For CCTACTGGGCCAAGGTCATTGAGCAGTCAAAGCA, the PBM binding z-score came out at 3.66.

In the case of CCTACTGGGCCAATAAGGTCATTGATGCCGATAA, the PBM binding z-score turned out to be 2.78.

TCTGCTGGGTCAACGATGGTCAGCTAATCTGCTA showed a PBM binding z-score of 2.58.

On to GCTAGTAGGTCAGTAAAAGGTCACACACCGGTCG, for which the PBM binding z-score amounted to 6.4.

The sequence TGTCAAAGCTCAAAGGTAACGTAAGTATCCACAC yielded a PBM binding z-score of 0.764.

CGAACTAGGTGATTGACAGGACAGTGAATAGTAA: the PBM binding z-score is -0.176.

With CCTACTGGGCCAAAGGACATTGATTCCAATGCTC, the PBM binding z-score is 0.166.

CGAACTAGGTCAAAGGACAGGGAAAGGCGACGTA displayed a PBM binding z-score of 2.78.

For AGTCAAAGTTGATCTAGGTAACGTAAGATATGCT, the PBM binding z-score came out at 0.191.

The sequence CCTTACGGGTCACTGACAGGTCATAGCATTTGGA displayed a PBM binding z-score of 6.67.

For TTACCGAGGTGAAAGGTCGTTGATGCACGCCTTG, the PBM binding z-score worked out at 6.76.

In turn, TCGAGTAGGTTACGTGGGCATTCAGGGATGAAGA had a PBM binding z-score of 0.631.

The sequence TCGAGTGGGTTACGGGGGCATTCAGGGATGAAGA showed a PBM binding z-score of 2.74.

In the case of TCTCGGAGGACACGAAGGTCAGCGCTTTCCAGAG, the PBM binding z-score was 2.38.

CCTCGGAGGTCAGAAGGTCAGAGCTGTCCGCTTT registered a PBM binding z-score of 6.44.

With AGCGAAAGGTCGAAGGTGAGTATACCCACCCGAA, the PBM binding z-score is 5.09.

Regarding AATACAGGGTCCTCGTAGGCCAGAGTACGCACAG, the PBM binding z-score is 0.449.

As for AACGAAAGGTCGACGAGGTGAGTATACACCGTTT, the PBM binding z-score was found to be 4.41.

Turning to TCGAGTAGGTTAGGGGGGCATTCAGGGATGAAGA, the PBM binding z-score is 2.32.

CAAACTAGGTCAAGAGGTCAAACTCCGCTTCCCG: the PBM binding z-score came to 8.2.

A further test concerns THRa:RXRa (NR concentration 90 nM, RXRa partner concentration 90 nM). The description is as above. In outline:
as §1
ATCGAAAGGTCGACGAGGAGAGTATACACCGTTT registered a PBM binding z-score of 2.27.

Take CCTACTGGGCCAAAAAGGTAATTGATGCCGATAA: the PBM binding z-score was 0.109.

Sequence CGAACTAGGTCATCGAGGACAGTGAATACATTGA registered a PBM binding z-score of 4.11.

TCTAGTTGGTCGCGGAGGTCACACACGACGGGTA: the PBM binding z-score was 3.45.

CGAACTAAGTCATCCAGGACAGTGAATACATTGA displayed a PBM binding z-score of 1.55.

On to TCTGCTAGGTCAGGTGGTCAGCTAACGAGCTGCC, for which the PBM binding z-score was determined as 1.77.

The sequence CGAACTAGGTCAACGACAGTGAATCTCCGCACGC registered a PBM binding z-score of 2.54.

AGTAGCAGGCCAAGGGTCACTCAAGATTAGTCCG showed a PBM binding z-score of 2.76.

Sequence CCTCGGAGGACAACCGGAGGTCAGAGCTGCCAGA came in with a PBM binding z-score of 3.14.

For the sequence TAGCCTAGGTCATTCAGGGGTCAGTATAGAAAGC, the PBM binding z-score was determined as 4.22.

CGTCCAAGGTCACCAGGTCAGTGAAAGCGACGTG yielded a PBM binding z-score of 4.45.

With TATCCTAGGTCAGATCGGGCCAGTATACGCTATA, the PBM binding z-score amounted to 4.25.

Take CGAACTAAGTCACCAGGACAGTGAAGAGGTTGGA: the PBM binding z-score was found to be 1.27.

The sequence CCTACTGGGCCAAGGTCATTGAGCAGTCAAAGCA showed a PBM binding z-score of 3.23.

As for CCTACTGGGCCAATAAGGTCATTGATGCCGATAA, the PBM binding z-score stood at 4.

In turn, TCTGCTGGGTCAACGATGGTCAGCTAATCTGCTA came in with a PBM binding z-score of 2.65.

As for GCTAGTAGGTCAGTAAAAGGTCACACACCGGTCG, the PBM binding z-score was found to be 4.27.

TGTCAAAGCTCAAAGGTAACGTAAGTATCCACAC displayed a PBM binding z-score of 1.25.

GCTCGGAGGACAAGGTCACAGCTTTGTCCGTAGA yielded a PBM binding z-score of 3.79.

For the sequence CGAACTAGGTGATTGACAGGACAGTGAATAGTAA, the PBM binding z-score was determined as 0.755.

In the case of CCTACTGGGCCAAAGGACATTGATTCCAATGCTC, the PBM binding z-score is -0.11.

On to CGAACTAGGTCAAAGGACAGGGAAAGGCGACGTA, for which the PBM binding z-score is 2.49.

In turn, AGTCAAAGTTGATCTAGGTAACGTAAGATATGCT returned a PBM binding z-score of 1.36.

In turn, CCTTACGGGTCACTGACAGGTCATAGCATTTGGA yielded a PBM binding z-score of 3.98.

With TTACCGAGGTGAAAGGTCGTTGATGCACGCCTTG, the PBM binding z-score came to 3.7.

In turn, TCGAGTAGGTTACGTGGGCATTCAGGGATGAAGA yielded a PBM binding z-score of 0.726.

Consider ATCGAAAGGTCGACGAGGTGAGTATGCACCGTTT, for which the PBM binding z-score was determined as 3.73.

TCGAGTGGGTTACGGGGGCATTCAGGGATGAAGA came in with a PBM binding z-score of 4.08.

In turn, TCTCGGAGGACACGAAGGTCAGCGCTTTCCAGAG displayed a PBM binding z-score of 3.23.

CCTCGGAGGTCAGAAGGTCAGAGCTGTCCGCTTT came in with a PBM binding z-score of 3.41.

CCTACTGGGGCACGAAAGGTCATTGATTCAGTGA came in with a PBM binding z-score of 4.03.

As to CGGCCAAGGTCAAAGGTCAGTGAAGAGATGACGG, the PBM binding z-score turned out to be 4.99.

The sequence AGCGAAAGGTCGAAGGTGAGTATACCCACCCGAA showed a PBM binding z-score of 2.04.

AATACAGGGTCCTCGTAGGCCAGAGTACGCACAG displayed a PBM binding z-score of 1.16.

Sequence AACGAAAGGTCGACGAGGTGAGTATACACCGTTT returned a PBM binding z-score of 3.85.

The sequence CAAACTAGGTCACAGAGGTCAAACTCCGTGCGTA displayed a PBM binding z-score of 4.66.

ACTAGCAGGCCAAGGGTGACTCAAGATTAGTCCG yielded a PBM binding z-score of 0.239.

TCGAGTAGGTTAGGGGGGCATTCAGGGATGAAGA had a PBM binding z-score of 3.86.

As for CAAACTAGGTCAAGAGGTCAAACTCCGCTTCCCG, the PBM binding z-score turned out to be 4.49.

Values taken from the supplement of paper PMC6555819.
